Bioassay records deposited in PubChem BioAssay by several laboratories.
A selection: hits, their analogues and other compounds. The true share with any hit is near 27%.
CYP2C9 activ – activators of human CYP2C9 | recombinant CYP2C9, luciferin-H conversion, luminescence; active compounds read high; factor 1 = untreated enzyme, 0 = blocked | 96,000 tested, 1.4% active | activation factor at 5 µM;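 active means activation factor of 2 or more for CYP2C9 at a 5 µM dose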;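 further: 0 = sulfaphenazole-blocked wells and 1 = vehicle-only wells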
Target sequence (P11712 whole entry, looked up): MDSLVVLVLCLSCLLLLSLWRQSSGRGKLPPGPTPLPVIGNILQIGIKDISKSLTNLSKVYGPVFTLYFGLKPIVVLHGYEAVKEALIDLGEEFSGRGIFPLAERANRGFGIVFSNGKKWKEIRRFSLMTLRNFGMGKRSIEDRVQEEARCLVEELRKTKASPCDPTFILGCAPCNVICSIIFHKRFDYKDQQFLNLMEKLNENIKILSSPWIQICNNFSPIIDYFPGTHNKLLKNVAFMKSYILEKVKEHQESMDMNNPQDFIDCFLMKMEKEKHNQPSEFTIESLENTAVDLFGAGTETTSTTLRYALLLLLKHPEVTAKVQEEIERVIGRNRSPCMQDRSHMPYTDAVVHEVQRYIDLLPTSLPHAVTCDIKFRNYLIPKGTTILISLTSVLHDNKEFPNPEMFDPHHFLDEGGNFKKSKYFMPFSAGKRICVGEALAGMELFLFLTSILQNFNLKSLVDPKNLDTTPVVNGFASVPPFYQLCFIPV
CYP2C9 inhib – blocks human cytochrome P450 2C9 | P11712 | CYP2C9 Supersomes, luciferin-H conversion, luminescence | inhibition, % at 5 µM | 96,000 tested, 20% active;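 active means blocking of liver enzyme CYP2C9 beyond about 50% at 5 µM, limit read from the data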
Cav32 inh – blocks human Cav3.2 T-type calcium channel; 100,000 tested, 4% active; O95180; B-score at 10 µM; Cav3.2-expressing cells, Fluo-4 calcium fluorescence FDSS; active compounds read low;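 active means single-dose well whose peak fluorescence ratio is a statistical outlier from its plate by either plate-standardised score or position-corrected B-score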
CYP2C19 inhib – human CYP2C19 inhibition | P33261 | 96,000 tested, 21% active | CYP2C19 Supersomes, luciferin-H EGE luminescence, 30 min | inhibition, % at 5 µM;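 active means CYP2C19 inhibition above a set limit at 5 µM in the primary screen, cut at about 50% in these data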;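 further: plate controls were negative control wells for no effect and 2.5 mM tranylcypromine positive control for full effect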
CYP2C19 act – increases human CYP2C19 enzyme activity; 96,000 tested, under 10 active; AID 1025; recombinant CYP2C19, luciferin-H EGE luminescence; active compounds read high; 0 = fully inhibited enzyme, 1 = untreated enzyme; P33261; activation factor at 5 µM;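 active means activation factor of at least 2 at 5 µM in the primary screen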;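 further: 0 = wells with 2.5 mM tranylcypromine and 1 = vehicle-only wells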
Numbers without * were called inactive; / = no result shown.

SMILES	CYP2C9 activ	CYP2C9 inhib	Cav32 inh	CYP2C19 inhib	CYP2C19 act
CC(C)C(NC(=O)CNC(=O)OC(C)(C)C)C(=O)NCc1ccccc1 (stereo not given)	1.1	-6.7	0.57	31.9	0.7
CCOC(=O)c1ccccc1NC1CC(=O)N(c2ccccc2C)C1=O (stereo not given)	0.2	75.8*	-1.73	80.5*	0.2
Cc1[nH]nc(SCC(=O)N2CCCCC2)c1[N+](=O)[O-]	0.5	48.4	-0.15	64.6*	0.4
CC(NC(=O)c1ccc(S(=O)(=O)N(C)C)cc1)c1ccccc1 (stereo not given)	0.5	54.1*	0.265	45.7	0.5
COc1cc(OC)cc(C(=O)NC(=S)NCCc2ccccc2)c1	0.5	51.0*	-0.144	47.5	0.5
Clc1ccc2c(c1)CCc1cccnc1C2=C1CCNCC1	/	/	-0.875	/	/
CCCCCCN1N=C(C)C(C(=O)c2ccc(Cl)cc2)C1=O (stereo not given)	0.4	59.7*	-2.86	0.6	1
CCCN(CC(=O)c1cc(C)n(C)c1C)S(=O)(=O)c1cccc(C(F)(F)F)c1	0.8	24.2	-4.42*	75.8*	0.2
O=C(CSc1cn(CCNC(=O)c2cccs2)c2ccccc12)NCC1CCCO1 (stereo not given)	0.2	81.1*	1.35	34.4	0.7
COC(=O)c1ccc(N=C2S/C(=C\c3cc(C)n(-c4cccnc4)c3C)C(=O)N2C)cc1	/	/	0.378	/	/
COc1ccc(CSCCN)cc1Cl	0.5	46.8	0.657	64.3*	0.4
N#Cc1nc(COc2ccccc2F)oc1N1CCCCCC1	0.6	44.8	-5.93*	33.4	0.7
COc1cc([C@@H]2c3cc4c(cc3[C@@H](O)[C@@H](CO)[C@@H]2CO)OCO4)cc(OC)c1O[Si](C)(C)C(C)(C)C	/	/	-1	/	/
COc1ccc(OCC(O)Cn2c(=N)n(CCN3CCCCC3)c3ccccc32)cc1 (stereo not given)	1	3.2	-0.0558	-1.7	1
CC1CCC(C(C)C)C(OC(=O)C[n+]2cccc(C(N)=O)c2)C1 (stereo not given)	0.9	10.0	1.57	20.8	0.8
CCCS(=O)(=O)N1CCCC(C(=O)NCCCN(C)c2ccccc2)C1 (stereo not given)	0.8	21.1	0.586	14.7	0.9
CN(C)C=Nc1ncc2c3ccccc3n(CCN(C)C)c2c1C#N	0.4	57.8*	1.72	19.1	0.8
Cc1ccc2oc3c(c(=O)c2c1)C(c1cccc(Cl)c1)N(CCCN1CCOCC1)C3=O (stereo not given)	0.9	13.8	0.239	2.7	1
CCC(C)NC(=O)C1CN(S(=O)(=O)c2ccccc2)CCN1S(=O)(=O)c1ccccc1 (stereo not given)	0.8	22.8	1.61	66.3*	0.3
CCCCCC(=O)N/N=C(\C)c1ccccn1	0.9	8.9	0.964	57.1*	0.4
Nc1nnc(SCC(=O)N2CCN(Cc3ccccc3)CC2)s1	0.5	52.9*	0.0307	68.4*	0.3
O=C(O)C1Nc2ccc(C(F)(F)F)cc2C2OCCC12 (stereo not given)	/	/	0.0676	/	/
O=S(=O)(c1ccccc1Cl)N1CCCC(c2nc(-c3cccnc3)no2)C1 (stereo not given)	0.2	78.7*	-0.0142	95.0*	0.1
Cc1nc(C)n(CC(O)COc2ccc3c(c2)CCC3)n1 (stereo not given)	1	-0.2	-0.0068	44.4	0.6
COc1ccc(CCNC(=O)c2noc3c2CCCC3)cc1OC	1	-0.6	1.05	16.3	0.8
SMILES	CYP2C9 activ	CYP2C9 inhib	Cav32 inh	CYP2C19 inhib	CYP2C19 act
COc1cccc(CNCC(O)(c2ccc(Cl)cc2)c2ccc(Cl)cc2)c1	0.7	31.6	-0.31	29.9	0.7
COc1ccc2nc(NC(=O)c3ccc4ncsc4c3)sc2c1	0.5	53.8*	/	-5.5	1.1
Cc1ccc(Oc2ccccc2/C=C2\SC(=O)N(C)C2=O)cc1	0.7	32.0	-1.85	51.0*	0.5
COc1ccccc1-n1c(SCC(=O)N2CCCCC2)nnc1-c1ccccc1O	0.7	34.9	0.00384	26.7	0.7
CC(C)Cn1c(C(C)C)nc([N+](=O)[O-])c1S(=O)(=O)c1ccc(F)cc1	0.9	13.1	-3.18	66.4*	0.3
COc1ccc2c(c1)Cc1sc(NC(=O)c3ccco3)nc1-2	1	1.9	0.561	-1.9	1
COc1ccc(CNc2nn[nH]n2)cc1OC	1.2	-20.0	-1.43	-18.2	1.2
O=C1CCSc2ccc(Cl)cc2N1Cc1ccccc1	0.8	22.6	-0.0945	66.4*	0.3
Cc1onc(-c2ccccc2)c1C(=O)NC(C)C	0.9	8.4	-0.0147	1.5	1
Cc1ccc(N2C(=O)CC(Nc3ccccc3)C2=O)cc1 (stereo not given)	0.9	9.1	0.836	53.4*	0.5
CCO[C@H]1OC(C(=O)N2CCN(Cc3ccc4c(c3)OCO4)CC2)=C[C@@H](c2ccc(Br)cc2)[C@@H]1CCCO	/	/	-0.727	/	/
O=C(Nc1ccc(Cc2ccncc2)cc1)C1CC1	0.1	88.7*	-1.18	84.0*	0.2
CC(O)c1nc2ccccc2n1CCOc1ccccc1 (stereo not given)	/	/	-0.854	/	/
COc1ccccc1OCCSc1nnc(C)n1-c1ccccc1	1.4	-41.9	1.88	77.4*	0.2
CC(Sc1nc2ccccc2[nH]1)C(=O)O (stereo not given)	1	-4.0	0.027	-6.1	1.1
Cc1ccc(C)c(Cc2c(C)nc3c(C(=O)NCc4ccc5c(c4)OCO5)cnn3c2C)c1	0.1	86.6*	/	42.9	0.6
COc1ccc(S(=O)(=O)n2ccc(C)n2)cc1C	2.4*	-135.0	-1.72	50.2*	0.5
CCc1ccc2c(c1)/C(=N/N(C)C(=S)NC)C(=O)N2	0.9	10.8	/	51.6*	0.5
Cc1ccc(S(=O)(=O)N2CCN(C(=O)c3c(C)nn(-c4ccccc4)c3Cl)CC2)cc1	0.5	50.1*	-0.766	16.7	0.8
Cc1ccc(C(=O)NCCCn2ccnc2)o1	0.7	27.6	0.289	71.6*	0.3
CCc1cc(C(=O)OC)c(NC(=O)C2CC(=O)NN2Cc2ccccc2)s1 (stereo not given)	0.5	47.2	-1.19	28.5	0.7
Cc1ccc(NC2=NC(C(=O)Nc3ccc(C)c(C)c3)CC(=O)N2)cc1 (stereo not given)	1.1	-7.5	-0.017	2.2	1
O=c1oc2c(CN3CCCCC3)c(O)ccc2cc1-c1nc2ccccc2[nH]1	0.5	52.5*	/	54.0*	0.5
Cc1ccccc1N(CC(=O)Nc1ccccc1C(=O)O)S(C)(=O)=O	0.1	89.2*	0.225	-5.7	1.1
COc1ccc(-n2sc3c(c2=S)-c2cc(OC)ccc2NC3(C)C)cc1	0.2	81.6*	-0.518	49.0	0.5
SMILES	CYP2C9 activ	CYP2C9 inhib	Cav32 inh	CYP2C19 inhib	CYP2C19 act
CCN1CCN(CC(=O)NC2CCCC2)C(=O)C1=O	0.9	6.7	0.612	1.0	1
CCOC(=O)c1sc(NC(=O)CSc2n[nH]c(-c3ccc(Cl)cc3Cl)n2)c(C#N)c1C	0.2	75.9*	/	33.8	0.7
COC(=O)C1(c2ccccc2)NC(c2cccs2)C2C(=O)N(c3ccccc3)C(=O)C21 (stereo not given)	/	/	0.266	/	/
COc1ccc(CCCC(=O)NC2CCCCC2)cc1	1.1	-10.2	-0.0444	35.6	0.6
CCc1c(O)nc(SCC(=O)Nc2ccc3c(c2)CCC3)[nH]c1=O	0.9	8.3	-0.0735	-4.6	1
O=C(CSCc1ccccc1)Nc1cccc(C(=O)Nc2ccccc2C(=O)O)c1	0	95.2*	-4.01	10.1	0.9
